This is an account of results in PubChem BioAssay (NCI).

This is part of a sample that, as a whole, favours compounds with a hit. Of some 83,000 tested, about 20% had one in any assay.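 For each line, cells grew in 96-well plates with the test compound present at a single concentration for 48 hours.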 Unmarked numbers belong to inactive results. The source made the active and inactive calls. How the source made its calls: active means growth percent below 10; inactive means the rest.

Among the test systems are T-47D breast; BT-549 breast; SW-620 colon; MCF7 breast; HCT-116 colon; HCC-2998 colon; KM12 colon; MDA-MB-435 melanoma.
What all share (test): NCI-60 one-dose screen, 48 h (100 = growth as untreated, 0 = no growth, -100 = all killed)
What all share (conditions): 10 µM unless noted

Turning to `CC(C)[N+](C)(CCOC(COc1ccccc1)COc1ccccc1)C(C)C`, the growth in the experiment on T-47D breast was 85.7%; in the experiment with BT-549 breast, 80.6%; in the experiment with SW-620 colon, 102%; with MCF7 breast, 91.4%; in the experiment with HCT-116 colon, 92.2%; in the experiment on HCC-2998 colon, 96.7%. For the same molecule, in the experiment with KM12 colon, the growth is 83.5%.
Turning to `COc1cc2ncnc(Nc3ccc(C(=O)/C=C/c4ccc(C(F)(F)F)cc4F)cc3)c2cc1OC`, the growth in the experiment with T-47D breast is 131%; with BT-549 breast, 93.6%; in the experiment with SW-620 colon it was 110%; in the experiment on MCF7 breast it was 64.6%; in the experiment on HCT-116 colon, -62.7% (active); in the experiment with HCC-2998 colon, 109%. Further, in the experiment on KM12 colon, the growth was 83.4%.
Turning to `CN1C(=O)N(C)C2NC(N/N=C/c3ccccc3)=NC21` (centres undefined), the growth in the experiment with T-47D breast was 90.6%; in the experiment with BT-549 breast, 100%; in the experiment with SW-620 colon it was 102%; in the experiment with MCF7 breast, 98.2%; in the experiment with HCT-116 colon, 95.6%; in the experiment with HCC-2998 colon, 103%. Moreover, in the experiment with KM12 colon, the growth was 108%.
On to `FCc1nc2nc(Cl)c(Cl)nc2[nH]1`, for which the growth with T-47D breast is 101%; in the experiment with BT-549 breast it was 104%; in the experiment on SW-620 colon it was 103%; in the experiment with MCF7 breast, 96.5%; with HCT-116 colon, 101%; in the experiment with HCC-2998 colon, 104%. In addition, the growth with KM12 colon was 104%.
In the case of `COc1cc2nc(-c3ccc(C(F)(F)F)cc3)cc(OCCCN3CCC(O)CC3)c2cc1OC`, the growth is 24.7% in the experiment on T-47D breast; 26.5% in the experiment on BT-549 breast; 15.9% in the experiment on SW-620 colon; 37.3% with MCF7 breast; 15% in the experiment on HCT-116 colon; 52.5% with HCC-2998 colon. Moreover, the growth in the experiment with KM12 colon is 26.5%.
As to `CSc1nc(O)c(-c2ccccc2)c(=O)[nH]1`, the growth in the experiment on T-47D breast is 100%; in the experiment with BT-549 breast, 103%; with SW-620 colon it was 98.8%; in the experiment with MCF7 breast, 96.3%; with HCT-116 colon, 99.4%; with KM12 colon it was 103%.
Regarding `O=C1Nc2c(ccc(Cl)c2Cl)/C1=C/c1ccccn1`, the growth in the experiment with T-47D breast was 56.9%; in the experiment with BT-549 breast, 92.1%; with SW-620 colon it was 76.8%; in the experiment with MCF7 breast, 29%; in the experiment on HCT-116 colon, 24.2%; in the experiment on HCC-2998 colon, 85.1%. Besides, in the experiment with KM12 colon, the growth was 87.1%.
`COc1cc2c(cc1[N+](=O)[O-])-c1ccc([N+](=O)[O-])cc1/C2=N\O`: the growth in the experiment on T-47D breast is 91.1%; in the experiment with BT-549 breast it was 73.1%; in the experiment with SW-620 colon it was 75.2%; with MCF7 breast, 58%; with HCT-116 colon it was 71.8%; with HCC-2998 colon, 106%. Besides, the growth in the experiment on KM12 colon is 95.1%.
With `COc1ccc(C2CC(c3cccc(Nc4ccncc4)c3)=NN2c2ccccc2)cc1` (centres undefined), the growth in the experiment on T-47D breast is 68.9%; in the experiment with BT-549 breast, -16.1% (active); in the experiment on SW-620 colon, -72.2% (active); in the experiment with MCF7 breast, 8.74% (active); with HCT-116 colon, 1.38% (active); with HCC-2998 colon, -52.5% (active). The growth in the experiment with KM12 colon was -18.1% (active).
As for `CCCCc1ccc(Nc2nnc(SCC(=O)NC(=O)NCC)s2)cc1`, the growth was 128% with T-47D breast; 104% with MDA-MB-435 melanoma; 102% in the experiment with SW-620 colon; 101% in the experiment on MCF7 breast; 93.6% in the experiment with HCT-116 colon; 105% in the experiment on HCC-2998 colon. In the experiment with KM12 colon, the growth was 102%.
Take `CCCCCOc1ccc(/C=N/Nc2cc(C)nc3ccc(Br)cc23)cc1`: the growth in the experiment on T-47D breast is 83.4%; in the experiment on BT-549 breast, 103%; in the experiment on SW-620 colon, -61.2% (active); with MCF7 breast, -73% (active); in the experiment on HCT-116 colon it was -79.9% (active); in the experiment with HCC-2998 colon, -58.3% (active). Further, in the experiment with KM12 colon, the growth is -65.5% (active).
In the case of `COc1ccc(-c2cnc(N)nc2-c2ccc(OC)cc2O)cc1`, the growth is 93.7% with T-47D breast; 115% in the experiment on BT-549 breast; 95.7% in the experiment on SW-620 colon; 95.4% in the experiment on MCF7 breast; 80.4% in the experiment with HCT-116 colon; 103% with HCC-2998 colon. The growth in the experiment on KM12 colon was 45.5%.
On to `COC(=O)C1=C(C(=O)ONCCN(C)C)C2C=CC1(C(Cc1ccccc1)Nc1ccc(F)cc1)O2` (centres undefined), for which the growth in the experiment on T-47D breast was -0.816% (active); in the experiment with BT-549 breast it was 122%; in the experiment on SW-620 colon it was 51.8%; in the experiment with MCF7 breast, 97.5%; in the experiment on HCT-116 colon it was -48.9% (active); with HCC-2998 colon, 107%. The growth with KM12 colon is 94.8%.
Consider `CC(C)CN(C(=O)c1ccc(Cl)cc1)c1c(N)n(CC(C)C)c(=O)[nH]c1=O`, for which the growth in the experiment with T-47D breast is 105%; with MDA-MB-435 melanoma, 112%; in the experiment on SW-620 colon it was 100%; in the experiment with MCF7 breast, 95%; in the experiment on HCT-116 colon, 96.2%; in the experiment with HCC-2998 colon it was 106%. Also, the growth in the experiment on KM12 colon is 102%.
On to `CC(C)Cc1ccc(C(C)C(=O)NCc2c[nH]c3ccc(Cl)cc23)cc1` (centres undefined), for which the growth with T-47D breast is 69.8%; with BT-549 breast, 88.8%; in the experiment on SW-620 colon, 90.9%; in the experiment with MCF7 breast it was 89.5%; in the experiment with HCT-116 colon, 85.9%; with HCC-2998 colon, 103%. In the experiment with KM12 colon, the growth was 83.5%.
